# Some structures have more than one record in an assay (separate samples or runs), and their calls can disagree. Active and inactive are the calls of the source. The calls were made as follows: active = hit-call score of the fitted dose curve at least 0.9, where 1 is the maximum; inactive = score below 0.9.
# Assays:
# [1] = ATG_CRE_CIS: Attagene CIS-FACTORIAL HepG2 Assay for human cAMP Responsive Element (CRE) binding protein 3 (AID 2282926); conditions: HepG2 CRE cis-reporter, Attagene multiplexed mRNA; actives raise or lower the signal
# How it was run: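 Cells carrying cis-regulated reporter constructs respond through their own endogenous factors. After 24 h treatment, RNA is reverse-transcribed, amplified, labelled and sized by capillary electrophoresis; up- and down-regulation are both scored against vehicle.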
# [2] = molecular target: CCAAT/enhancer-binding protein beta (Homo sapiens) (UniProt P17676); assay: ATG_C_EBP_CIS: Attagene CIS-FACTORIAL HepG2 Assay for human CCAAT/Enhancer Binding Protein (C/EBP) beta (AID 2282927); conditions: HepG2 Attagene cis-factorial transcription factor reporter; actives raise or lower the signal
# How it was run: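 Endogenous C/EBPb-driven reporter transcripts measured in transfected human HepG2 cells at 24 h via RT-PCR and capillary electrophoresis of labelled fragments. Activity fitted in both directions relative to DMSO baseline.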
# [3] = ATG_CMV_CIS: Attagene CIS-FACTORIAL HepG2 Assay for human CMV (Internal Marker) (AID 2282928); conditions: HepG2 CMV promoter reporter, transcription factor profiling; actives raise or lower the signal;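 also: endpoint acts as a background internal control marker rather than a target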
# How it was run: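 24 h chemical treatment, HepG2 with transient multi-reporter transfection; RNA → oligo(dT) RT → PCR → 6-FAM extension → HpaI digest → CE fluorescence. Bidirectional fit, DMSO negative control.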
# [4] = molecular target: Aryl hydrocarbon receptor (Homo sapiens) (UniProt P35869); assay: ATG_Ahr_CIS: Attagene CIS-FACTORIAL HepG2 Assay for human Aryl Hydrocarbon Receptor (Ahr) (AID 2282930); conditions: HepG2 AhR cis-factorial reporter transcription; actives raise or lower the signal
# How it was run: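 Reporter mRNA levels, quantified by RT-PCR and fluorescent capillary electrophoresis, reflect endogenous AhR transcriptional activity in HepG2 cells carrying transfected cis-promoter reporter constructs. Readout at 24 h post-dose; gain or loss fitted against DMSO baseline.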
# [5] = ATG_AP_1_CIS: Attagene CIS-FACTORIAL HepG2 Assay for human Activator Protein 1 (AP-1) (AID 2282931); conditions: HepG2 Attagene cis-factorial AP-1 reporter mRNA; actives raise or lower the signal
# How it was run: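 Cis-regulated reporter units transiently expressed in HepG2 report endogenous transcription-factor activity. Signal: reporter mRNA at 24 h, via RT-PCR and fluorescent capillary electrophoresis. Endpoint derived by bidirectional fitting, DMSO as negative control.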
# [6] = ATG_AP_2_CIS: Attagene CIS-FACTORIAL HepG2 Assay for human Activator Protein 2 (AP-2) (AID 2282932); conditions: HepG2 AP-2 cis-reporter, Attagene transcription factor profiling; actives raise or lower the signal
# How it was run: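 Transiently transfected HepG2 cells are exposed to chemical for 24 h. Reporter transcripts are then measured as fluorescence following RT-PCR and capillary separation, and gain- or loss-of-signal is fitted relative to DMSO.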
# [7] = ATG_BRE_CIS: Attagene CIS-FACTORIAL HepG2 Assay for human Bone Morphogenetic Protein (BMP) Response Element (BRE) (AID 2282933); conditions: HepG2 BMP response element reporter, Attagene transcription factor profiling; actives raise or lower the signal
# How it was run: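 Transient MRTU transfection of human HepG2 liver cells; 24 h compound treatment; total RNA isolated, reverse-transcribed, PCR-amplified, 6-FAM labelled, HpaI-cut, capillary electrophoresis. DMSO = negative control/baseline, bidirectional fit.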
# [8] = molecular target: Retinoic acid receptor alpha (Homo sapiens) (UniProt P10276); assay: ATG_DR5_RAR_CIS: Attagene CIS-FACTORIAL HepG2 Assay for human Retinoic Acid Receptor Alpha (RARE), DR5 submotif (AID 2282934); conditions: HepG2 Attagene cis-factorial RARE DR5 reporter, mRNA; actives raise or lower the signal;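 as to AC50: reporter responds to endogenous RAR alpha beta and gamma in HepG2 not RARA alone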
# How it was run: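 Reporter transcripts from a DR5-regulated unit, measured via RT-PCR plus capillary electrophoresis, reflect endogenous RAR activity in transiently transfected human HepG2 liver cells. Exposure lasted 24 h; gain or loss of signal scored against DMSO.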
# [9] = molecular target: Transcription factor E2F1 (Homo sapiens) (UniProt Q01094); assay: ATG_E2F_CIS: Attagene CIS-FACTORIAL HepG2 Assay for human E2F Transcription Factor 1 (AID 2282935); conditions: HepG2 Attagene cis-reporter, E2F reporter RNA transcripts; actives raise or lower the signal
# How it was run: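 Fluorescent RT-PCR products, digested with HpaI for 2 h at 37 C, are separated by capillary electrophoresis. Source RNA comes from transfected HepG2 cultures treated for 24 h.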
# [10] = ATG_E_Box_CIS: Attagene CIS-FACTORIAL HepG2 Assay for human Enhancer Box (E-box) (AID 2282936); conditions: HepG2 E-box cis-reporter transcription, actives raise or lower the signal
# How it was run: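 Fluorescent reporter fragments separated by capillary electrophoresis gave the signal; mRNA came from HepG2 cells transfected with cis-element reporters and treated 24 h. Curves fitted bidirectionally relative to DMSO controls.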
# [11] = ATG_M_61_CIS: Attagene CIS-FACTORIAL HepG2 Assay for M61 Transcription Factor (Internal Marker) (AID 2282937); conditions: HepG2 Attagene CIS-FACTORIAL M61 internal marker reporter; actives raise or lower the signal
# How it was run: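 Background-control endpoint: HepG2 cells with cis-regulated reporter constructs, 24 h exposure, reporter mRNA detected via fluorescent primer extension and capillary electrophoresis; values from bidirectional fitting with DMSO baseline.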
# [12] = ATG_EGR_CIS: Attagene CIS-FACTORIAL HepG2 Assay for human Early Growth Response 1 (EGR1) (AID 2282938); conditions: HepG2 Attagene CIS-FACTORIAL EGR reporter mRNA; actives raise or lower the signal
# How it was run: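 Endpoint derived by bidirectional fitting versus DMSO vehicle. Method: cis-promoter reporter units transfected into HepG2, 24 h dosing, RNA isolation, RT-PCR with 6-FAM primer extension and HpaI digestion, then capillary electrophoresis fluorescence detection.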
# [13] = ATG_DR4_LXR_CIS: Attagene CIS-FACTORIAL HepG2 Assay for human Liver X Receptor (LXR), DR4 submotif (AID 2282929); conditions: HepG2 Attagene DR4 cis-reporter, mRNA transcription; actives raise or lower the signal
# How it was run: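 DR4 cis-reporter in HepG2, 24 h exposure. Detection: RT-PCR, 6-FAM labelling, CE fragment analysis. Endpoint fitted bidirectionally, DMSO = baseline.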
# Chain of Transcription factor E2F1 (Homo sapiens) (Q01094 whole entry, looked up): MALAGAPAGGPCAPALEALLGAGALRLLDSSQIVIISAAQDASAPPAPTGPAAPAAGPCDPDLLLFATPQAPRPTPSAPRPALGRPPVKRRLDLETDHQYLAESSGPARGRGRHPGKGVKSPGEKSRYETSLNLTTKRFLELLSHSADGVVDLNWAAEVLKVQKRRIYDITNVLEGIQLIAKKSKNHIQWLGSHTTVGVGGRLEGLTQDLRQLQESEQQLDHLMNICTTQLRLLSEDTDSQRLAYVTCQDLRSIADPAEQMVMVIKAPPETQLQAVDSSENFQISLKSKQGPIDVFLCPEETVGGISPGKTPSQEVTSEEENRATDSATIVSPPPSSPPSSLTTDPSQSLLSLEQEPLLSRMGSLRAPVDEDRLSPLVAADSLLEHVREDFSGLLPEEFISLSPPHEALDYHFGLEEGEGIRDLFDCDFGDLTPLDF
# Chain of Retinoic acid receptor alpha (Homo sapiens) (P10276 whole entry, looked up): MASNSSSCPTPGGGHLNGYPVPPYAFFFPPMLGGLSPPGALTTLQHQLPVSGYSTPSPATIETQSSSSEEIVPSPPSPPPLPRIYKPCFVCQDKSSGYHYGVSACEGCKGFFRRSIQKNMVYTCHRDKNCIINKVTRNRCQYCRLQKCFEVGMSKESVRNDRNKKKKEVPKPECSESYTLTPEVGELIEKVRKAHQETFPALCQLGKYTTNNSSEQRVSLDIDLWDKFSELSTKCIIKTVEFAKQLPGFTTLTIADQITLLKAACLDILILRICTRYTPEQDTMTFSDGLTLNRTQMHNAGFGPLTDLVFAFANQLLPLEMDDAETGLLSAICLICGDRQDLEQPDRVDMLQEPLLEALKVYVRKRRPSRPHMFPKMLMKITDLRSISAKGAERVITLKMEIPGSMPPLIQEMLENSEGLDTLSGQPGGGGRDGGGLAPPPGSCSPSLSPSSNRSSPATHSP
# Chain of CCAAT/enhancer-binding protein beta (Homo sapiens) (P17676 whole entry, looked up, the tested form may be a part): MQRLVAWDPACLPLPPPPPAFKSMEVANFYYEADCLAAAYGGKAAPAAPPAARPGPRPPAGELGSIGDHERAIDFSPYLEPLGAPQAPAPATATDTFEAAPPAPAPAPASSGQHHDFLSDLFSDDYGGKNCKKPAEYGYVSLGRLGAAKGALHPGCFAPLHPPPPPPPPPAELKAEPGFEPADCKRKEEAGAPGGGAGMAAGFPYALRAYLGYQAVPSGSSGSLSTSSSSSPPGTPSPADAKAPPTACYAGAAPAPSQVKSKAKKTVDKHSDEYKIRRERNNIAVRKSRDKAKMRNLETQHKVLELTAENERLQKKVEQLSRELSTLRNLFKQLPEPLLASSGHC
# Chain of Aryl hydrocarbon receptor (Homo sapiens) (P35869 whole entry, looked up): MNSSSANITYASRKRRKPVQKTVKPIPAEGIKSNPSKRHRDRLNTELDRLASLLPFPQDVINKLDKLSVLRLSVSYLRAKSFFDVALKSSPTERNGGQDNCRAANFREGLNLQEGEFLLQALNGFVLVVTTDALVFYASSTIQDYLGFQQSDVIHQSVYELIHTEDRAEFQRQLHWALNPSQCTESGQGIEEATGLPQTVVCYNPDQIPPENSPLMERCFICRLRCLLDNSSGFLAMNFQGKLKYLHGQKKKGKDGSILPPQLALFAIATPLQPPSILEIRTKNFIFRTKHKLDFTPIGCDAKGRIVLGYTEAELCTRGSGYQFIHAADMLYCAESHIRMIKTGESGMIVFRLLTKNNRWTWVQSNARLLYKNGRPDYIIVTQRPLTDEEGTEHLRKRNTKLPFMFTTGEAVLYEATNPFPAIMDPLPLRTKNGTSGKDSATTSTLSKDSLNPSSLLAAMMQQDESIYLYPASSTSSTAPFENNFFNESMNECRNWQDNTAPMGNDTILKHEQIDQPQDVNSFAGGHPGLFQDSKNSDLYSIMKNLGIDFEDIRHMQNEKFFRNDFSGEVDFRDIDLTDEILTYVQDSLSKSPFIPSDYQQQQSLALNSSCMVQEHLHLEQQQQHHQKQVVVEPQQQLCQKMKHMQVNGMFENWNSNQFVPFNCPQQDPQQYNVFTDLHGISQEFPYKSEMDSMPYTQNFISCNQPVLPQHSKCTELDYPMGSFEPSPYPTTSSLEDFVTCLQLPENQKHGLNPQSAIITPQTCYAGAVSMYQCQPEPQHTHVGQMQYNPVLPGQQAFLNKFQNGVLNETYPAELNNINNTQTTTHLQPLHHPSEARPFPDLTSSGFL
compound,measurement,setting,value
CC(C)[C@@H](Nc1ccc(C(F)(F)F)cc1Cl)C(=O)OC(C#N)c1cccc(Oc2ccccc2)c1 (some centres undefined),outcome,[1],inactive
same,outcome,[2],inactive
same,outcome,[3],inactive
same,outcome,[4],inactive
same,outcome,[5],inactive
same,outcome,[6],inactive
same,outcome,[7],inactive
same,outcome,[8],inactive
same,outcome,[9],inactive
same,outcome,[10],inactive
same,outcome,[11],inactive
same,outcome,[12],inactive
c1ccc(-c2cccc(-c3ccccc3)c2)cc1,outcome,[1],inactive
same,outcome,[2],inactive
same,outcome,[3],inactive
same,AC50,[13],27.4 µM (active)
same,AC50,[4],21.9 µM (active)
same,outcome,[6],inactive
same,outcome,[7],inactive
same,outcome,[9],inactive
same,outcome,[10],inactive
same,outcome,[11],inactive
same,outcome,[12],inactive
CCOC(=O)c1ccccc1S(=O)(=O)NC(=O)Nc1nc(Cl)cc(OC)n1,outcome,[1],inactive
same,outcome,[2],inactive
same,outcome,[3],inactive
same,outcome,[13],inactive
same,outcome,[4],inactive
same,outcome,[6],inactive
same,outcome,[7],inactive
same,outcome,[9],inactive
same,outcome,[10],inactive
same,outcome,[12],inactive
Nc1cccnc1,outcome,[1],inactive
same,outcome,[2],inactive
same,outcome,[3],inactive
same,outcome,[4],inactive
same,outcome,[5],inactive
same,outcome,[6],inactive
same,outcome,[7],inactive
same,outcome,[8],inactive
same,outcome,[9],inactive
same,outcome,[10],inactive
same,outcome,[11],inactive
same,outcome,[12],inactive
CCOC(=O)CC(=O)CCl,AC50,[1],176 µM (active)
same,AC50,[2],183 µM (active)
same,AC50,[3],65.7 µM (active)
same,outcome,[4],inactive
same,AC50,[5],75.2 µM (active)
same,AC50,[6],44 µM (active)
same,outcome,[7],inactive
same,outcome,[8],inactive
same,outcome,[9],inactive
same,AC50,[10],128 µM (active)
same,outcome,[11],inactive
C=C(C)C(=O)OCC(CC)CCCC (centres undefined),outcome,[1],inactive
same,outcome,[2],inactive
same,outcome,[3],inactive
same,outcome,[4],inactive
same,outcome,[5],inactive
same,outcome,[6],inactive
same,outcome,[7],inactive
same,outcome,[8],inactive
same,outcome,[9],inactive
same,outcome,[10],inactive
same,outcome,[11],inactive
same,outcome,[12],inactive
CCOP(=S)(OCC)SCSc1cc(Cl)ccc1Cl,outcome,[1],inactive
same,outcome,[2],inactive
same,outcome,[3],inactive
same,outcome,[4],inactive
same,outcome,[5],inactive
same,outcome,[6],inactive
same,outcome,[7],inactive
same,outcome,[8],inactive
same,outcome,[9],inactive
same,outcome,[10],inactive
same,outcome,[11],inactive
same,outcome,[12],inactive
Nc1nc(=S)[nH][nH]1,outcome,[1],inactive
same,outcome,[2],inactive
same,outcome,[3],inactive
same,outcome,[4],inactive
same,outcome,[5],inactive
same,outcome,[6],inactive
same,outcome,[7],inactive
same,outcome,[9],inactive
same,outcome,[10],inactive
same,outcome,[11],inactive
same,outcome,[12],inactive
CCCSP(=S)(OCC)Oc1ccc(Cl)cc1Cl (centres undefined),outcome,[1],inactive
same,outcome,[2],inactive
same,outcome,[3],inactive
same,outcome,[4],inactive
same,AC50,[5],31.7 µM (active)
same,outcome,[6],inactive
same,outcome,[7],inactive
same,outcome,[8],inactive
same,outcome,[9],inactive
same,outcome,[10],inactive
same,outcome,[11],inactive
same,outcome,[12],inactive
O=[N+]([O-])c1ccccc1O,outcome,[1],inactive
same,outcome,[2],inactive
same,outcome,[3],inactive
same,outcome,[4],inactive
same,outcome,[5],inactive
same,outcome,[6],inactive
same,AC50,[8],27.3 µM (active)
same,outcome,[8],inactive
same,outcome,[9],inactive
same,outcome,[10],inactive
same,outcome,[11],inactive
same,outcome,[12],inactive
OC(Cc1ccccc1Cl)(Cn1cncn1)C1(Cl)CC1 (centres undefined),outcome,[1],inactive
same,outcome,[2],inactive
same,outcome,[3],inactive
same,outcome,[4],inactive
same,outcome,[5],inactive
same,outcome,[6],inactive
same,outcome,[7],inactive
same,outcome,[8],inactive
same,outcome,[9],inactive
same,outcome,[10],inactive
same,outcome,[11],inactive
same,AC50,[12],47.6 µM (active)
c1cc[c]([Sb]([c]2ccccc2)[c]2ccccc2)cc1,outcome,[1],inactive
same,outcome,[2],inactive
same,AC50,[3],64.8 µM (active)
same,AC50,[13],9.64 µM (active)
same,outcome,[4],inactive
same,outcome,[6],inactive
same,outcome,[7],inactive
same,outcome,[9],inactive
same,outcome,[10],inactive
same,outcome,[11],inactive
NC(=O)c1ccc(N)nc1,outcome,[1],inactive
same,outcome,[2],inactive
same,outcome,[3],inactive
same,outcome,[4],inactive
same,outcome,[5],inactive
same,outcome,[6],inactive
same,outcome,[7],inactive
same,outcome,[8],inactive
same,outcome,[9],inactive
same,outcome,[11],inactive
same,outcome,[12],inactive
CCCSP(=S)(OCC)Oc1ccc(SC)cc1 (centres undefined),outcome,[1],inactive
same,outcome,[2],inactive
same,outcome,[3],inactive
same,outcome,[4],inactive
same,outcome,[5],inactive
same,outcome,[6],inactive
same,outcome,[7],inactive
same,outcome,[8],inactive
same,outcome,[9],inactive
same,outcome,[10],inactive
same,outcome,[11],inactive
same,outcome,[12],inactive
c1ccc2sc(SNC3CCCCC3)nc2c1,outcome,[1],inactive
same,outcome,[2],inactive
same,outcome,[3],inactive
same,AC50,[4],4.84 µM (active)
same,AC50,[5],52.1 µM (active)
same,AC50,[6],149 µM (active)
same,outcome,[7],inactive
same,outcome,[8],inactive
same,outcome,[9],inactive
same,outcome,[10],inactive
same,outcome,[11],inactive
same,outcome,[12],inactive
OCCCCO,outcome,[1],inactive
same,outcome,[2],inactive
same,outcome,[3],inactive
same,outcome,[4],inactive
same,outcome,[5],inactive
same,outcome,[6],inactive
same,outcome,[7],inactive
same,outcome,[8],inactive
same,outcome,[9],inactive
same,outcome,[10],inactive
same,outcome,[11],inactive
same,outcome,[12],inactive
OC[P+](CO)(CO)CO,outcome,[1],inactive
same,outcome,[2],inactive
same,outcome,[3],inactive
same,outcome,[13],inactive
same,outcome,[4],inactive
same,outcome,[6],inactive
same,outcome,[7],inactive
same,outcome,[8],inactive
same,outcome,[9],inactive
same,outcome,[11],inactive
same,outcome,[12],inactive
CCCCS(=O)(=O)Cl,outcome,[1],inactive
same,outcome,[2],inactive
same,outcome,[3],inactive
same,outcome,[13],inactive
same,outcome,[4],inactive
same,outcome,[6],inactive
same,outcome,[8],inactive
same,outcome,[9],inactive
same,outcome,[10],inactive
same,outcome,[11],inactive
same,outcome,[12],inactive
C=CCN=C=S,outcome,[1],inactive
same,outcome,[2],inactive
same,outcome,[3],inactive
same,outcome,[4],inactive
same,outcome,[5],inactive
same,outcome,[6],inactive
same,outcome,[7],inactive
same,outcome,[8],inactive
same,outcome,[9],inactive
same,outcome,[10],inactive
same,outcome,[11],inactive
CNC(=O)CSP(=O)(OC)OC,outcome,[1],inactive
same,outcome,[2],inactive
same,outcome,[3],inactive
same,outcome,[4],inactive
same,outcome,[5],inactive
same,outcome,[6],inactive
same,outcome,[7],inactive
same,outcome,[9],inactive
same,outcome,[10],inactive
CC(c1ccc(O)cc1)c1ccc(O)cc1,outcome,[1],inactive
same,outcome,[2],inactive
same,outcome,[3],inactive
same,outcome,[4],inactive
same,outcome,[5],inactive
same,outcome,[6],inactive
same,outcome,[7],inactive
same,outcome,[8],inactive
same,outcome,[9],inactive
same,outcome,[10],inactive
same,outcome,[11],inactive
same,outcome,[12],inactive
CCOP(=S)(OCC)OP(=S)(OCC)OCC,outcome,[1],inactive
same,outcome,[2],inactive
same,outcome,[3],inactive
same,outcome,[4],inactive
same,outcome,[5],inactive
same,outcome,[6],inactive
same,outcome,[8],inactive
same,outcome,[9],inactive
same,outcome,[10],inactive
same,outcome,[11],inactive
same,outcome,[12],inactive
